Assay outcomes from PubChem.
12-hLO inh = qHTS Assay for Inhibitors of 12-hLO (12-human lipoxygenase); Polyunsaturated fatty acid lipoxygenase ALOX12 (Homo sapiens), P18054; AID 1452, 2008; purified 12-hLO, xylenol orange hydroperoxide absorbance; Potency, µM (doses to about 57.1 µM), inactives show at the top dose activity change, negative = inhibition, most hits filed as inhibitors; 150,000 compounds, 0.12% hits; further: potency means the concentration at half of the fitted maximal effect; nearly all actives have a fitted effect of over 55% in size
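Hydroperoxide formation by human 12-lipoxygenase from 40 uM arachidonic acid was followed colorimetrically via ferric-xylenol orange complex, using the 573/405 nm absorbance ratio. Enzyme concentration was 150 nM, with 30 min reaction at room temperature.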
IMPase inh = qHTS Assay for Identifying the Cell-Membrane Permeable IMPase Inhibitors; CHO-M1 cells, IP1 accumulation, HTRF TR-FRET ratio; inhibition (IP1 accumulation), % at 46.1 µM; 120,000 tested, under 10 active; AID 901, 2007; active means well fitted curve in the direction sought with a large enough effect in the signal ratio, not every such curve was filed as active; inconclusive means small, poorly fitted or top-dose-only effect, or a change in a side signal; inactive means no such curve, though single readings can be large or run the other way; the % refers to the signal ratio;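 further: cells stimulated with carbachol in lithium chloride buffer; plate controls were DMSO basal wells for no effect and reference inhibitor wells for full effect; higher means more IMPase inhibition seen as more IP1 and lower FRET ratio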
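Elevated IP1 in lysates lowers TR-FRET signal (665/620 ratio and 620 channel reported). Cells were CHO-M1, given carbachol (50 uM as added) plus 50mM LiCl, pH 7.4, 30 min, 37C; compounds titrated up to 46 uM; AC50 by Hill equation.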
IMPase Li cell = qHTS Assay for Identifying the Cell-Membrane Permeable IMPase Inhibitors: Potentiation with Lithium. 210,000 compounds, 0.35% hits. CHO-M1 cells, IP1 TR-FRET (IP-One), carbachol + lithium. Potency, µM (highest dose often 59.4 µM), for inactives: at the highest dose activity, negative = IMPase inhibition, usual class: inhibitors;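 further: IP1 builds up when IMPase is blocked and the TR-FRET signal falls; potency means the concentration at half of the fitted maximal effect; plate controls were basal vehicle for no effect and high inhibitor control for full effect; nearly all actives have a fitted effect of over 50% in size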
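Readout is a homogeneous TR-FRET IP1 immunoassay (Ex 320, Em 665 and 620), where raised cytosolic IP1 lowers signal. Cells were CHO-M1 treated 30 min at 37C with test compounds plus a little lithium; AC50 values came from Hill-equation fitting.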
15-hLO-2 inh = qHTS Assay for Inhibitors of 15-hLO-2 (15-human lipoxygenase 2). Polyunsaturated fatty acid lipoxygenase ALOX15B (Homo sapiens), O15296. purified 15hLO-2, xylenol orange hydroperoxide absorbance. Potency, µM (doses to about 57.1 µM), inactives show top-dose activity change, negative = inhibition, most hits filed as inhibitors. 110,000 compounds, 0.56% hits; further: potency means the concentration at half of the fitted maximal effect; nearly all actives have a fitted effect of over 60% in size
Target sequence (O15296 whole entry, looked up): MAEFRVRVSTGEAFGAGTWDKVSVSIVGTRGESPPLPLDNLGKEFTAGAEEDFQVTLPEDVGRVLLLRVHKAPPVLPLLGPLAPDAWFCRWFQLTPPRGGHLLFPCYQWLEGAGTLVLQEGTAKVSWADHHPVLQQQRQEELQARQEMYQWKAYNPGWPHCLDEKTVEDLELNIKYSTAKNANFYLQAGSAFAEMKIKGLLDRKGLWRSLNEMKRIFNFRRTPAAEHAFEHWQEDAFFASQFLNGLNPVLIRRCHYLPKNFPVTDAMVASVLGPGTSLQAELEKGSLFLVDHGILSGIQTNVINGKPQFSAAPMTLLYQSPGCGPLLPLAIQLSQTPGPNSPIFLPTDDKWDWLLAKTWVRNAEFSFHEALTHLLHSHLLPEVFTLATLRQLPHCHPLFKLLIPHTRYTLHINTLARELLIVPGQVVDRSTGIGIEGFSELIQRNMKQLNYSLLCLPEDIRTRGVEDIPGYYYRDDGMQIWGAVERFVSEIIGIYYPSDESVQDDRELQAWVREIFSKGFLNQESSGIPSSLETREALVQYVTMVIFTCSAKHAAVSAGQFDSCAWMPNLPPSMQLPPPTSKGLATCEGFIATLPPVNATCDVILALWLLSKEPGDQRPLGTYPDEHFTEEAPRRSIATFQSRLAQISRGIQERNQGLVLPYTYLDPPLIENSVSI
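Read-out: hydroperoxide product oxidises ferrous iron, measured as xylenol orange complex via the 573-to-405 nm absorbance ratio after 30 min. Reaction: 50 nM enzyme, 15 min compound preincubation, 45 uM arachidonic acid, 90 min RT, Hepes pH 7.5 with Triton X-100.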
* marks the source's active call; other numbers are inactive results; ? = inconclusive; nt = no result shown; ! = not confirmed by another sample; [ ] = dose if it differs, or a comment. Only a selection was taken, and hits are over-represented in it overall. Unless noted, the call rests on the fitted dose curve; in most records, active means well fitted curve in the direction sought with a large enough effect; inconclusive means small, poorly fitted or top-dose-only effect, or another doubt; inactive means no such curve, though single readings can be large; an effect the other way counts as inactive or inconclusive. Unless noted, on the % scale 0 is the no-effect control and ±100 the full control effect.

SMILES	12-hLO inh	IMPase inh	IMPase Li cell	15-hLO-2 inh
N#CC(C#N)=Cc1ccc(O)c(O)c1	?	?	35%	13µM*
C[C@H]1C2C=C[C@H]1[C@@H](C(=O)O)[C@@H]2c1c2ccc(=O)c(O)c-2oc2c(O)c(O)ccc12	nt	nt	2%	nt
Oc1cc2c(cc1O)[C@H]1c3ccccc3CN[C@@H]1CC2	-11%	6	nt	?
O=c1ccc2cc(O[C@H]3OC(CO)C(O)C(O)C3O)c(O)cc2o1 (some centres not stated)	-11%	nt	13µM*	-10%
Ic1ccccc1CN[C@@H]1C2CCN(CC2)[C@H]1C(c1ccccc1)c1ccccc1	-3%	9	nt	36%
N[C@@H](Cc1cc(O)c(O)cc1O)C(=O)O	-18%	-3	nt	33%
CCCN1CCc2cccc3c2C1Cc1ccc(O)c(O)c1-3 (configuration not stated)	nt	nt	14%	nt
Cc1cc[c]([Sb]2[O]C([C@H](O)[C@H](O)C(=O)O)[C@@H](CO)[O]2)cc1 (some centres not stated)	nt	nt	-3%	nt
CNc1ccccc1C(=O)O	6%	nt	-4%	6%
O=C(O)c1cc[c]([Hg][S]c2ncnc3nc[nH]c23)cc1	?	nt	8%	2.5µM*
CN(C)C1C(=O)C(C(N)=O)=C(O)[C@@]2(O)C(=O)C3=C(O)c4c(O)cccc4[C@@](C)(O)C3[C@H](O)C12 (some centres not stated)	nt	nt	3.2µM*	nt
N#C/C(=C\c1ccc(O)c(O)c1)C(N)=S	13µM*	?	13%	25µM*
CCn1cnc2c(Nc3cccc(Cl)c3)nc(N[C@@H]3CCCC[C@H]3N)nc21	-12%	6	nt	45%
O=c1cc(-c2ccc(O)c(O)c2)oc2cc(O)cc(O)c12	?	9	24%	16µM*
CN(C)[C@@H]1C(=O)C(C(N)=O)=C(O)[C@@]2(O)C(=O)C3=C(O)c4c(O)cccc4[C@@](C)(O)[C@H]3[C@H](O)[C@@H]12	-8%	?	10µM*!	3%
O=[N+]([O-])c1ccc(O[C@@H]2O[C@H](CO)[C@@H](O)[C@H](O)[C@H]2F)c([N+](=O)[O-])c1	nt	nt	-3%	nt
COCCCOc1ccnc(CS(=O)c2nc3ccccc3[nH]2)c1C (configuration not stated)	-10%[0.00818 µM]	nt	4%	13µM*
O=C(O)CN1CCN(CC(=O)O)CC(=O)[O][Hg][O]C(=O)C1	0.28µM*	nt	3%	0.32µM*
O=C(Cn1cc(C(=O)c2ccccc2F)c2ccccc21)NCc1ccco1	2%	6	8.9µM*	-2%
C=CCN1CCc2cccc3c2[C@@H]1Cc1ccc(O)c(O)c1-3	-17%	-1	nt	6.3µM*
Oc1cc2c(cc1O)[C@H]1c3ccccc3CN[C@H]1CC2	-10%	-1	2%	6.3µM*
CCOc1c(P(=S)(N(C)C)N(C)C)c(C)nn1-c1ccccc1	0%	-4	3%	3%
CC1=C(O)C(=O)C=C2C1=CC=C1[C@]2(C)CC[C@@]2(C)C3C[C@](C)(C(=O)O)CC[C@@]3(C)CC[C@@]12C (some centres not stated)	?	nt	31%	4µM*
C=C(C)[C@H]1Cc2c(ccc3c2O[C@H]2COc4cc(OC)c(OC)cc4[C@@H]2C3=O)O1	-6%	13	nt	-5%
N#CC(C#N)=NNc1cccc(Cl)c1	-11%	nt	38%	?
SMILES	12-hLO inh	IMPase inh	IMPase Li cell	15-hLO-2 inh
C=CCc1c(C)[nH]c(=S)c(C#N)c1C	-24%	-7	-22%[38.3 µM]	13µM*
COc1ccc2c(c1)[C@]13CCCC[C@@H]1[C@H](C2)NCC3	-4%	18	nt	15%
c1ccc2c(c1)Nc1ccccc1S2	14µM*	nt	4%	5µM*
C[C@@H]1[C@H]2C=C[C@@H]1[C@@H](c1c3ccc(=O)c(O)c-3oc3c(O)c(O)ccc13)[C@@H]2C(=O)O	-23%[11.4 µM]	nt	nt	?
C=C[C@@H]1CN2CC[C@H]1CC2[C@H](O)c1ccnc2ccccc12 (some centres not stated)	nt	nt	-1%	nt
CCC(C)N1C(=O)NC(=O)C2(Cc3c(ccc4ccccc34)N(C)C2)C1=O (configuration not stated)	-18%	-1	5%[38.3 µM]	5µM*
O=C(NC1(C(F)(F)F)Oc2ccccc2O1)N1CCC2(CC1)OCCO2	-9%	-4	9%	nt
c1ccc([Se]c2c(-c3ccccc3)[se]c3ccccc23)cc1	0%[0.00818 µM]	nt	5.6µM*	-23%[0.0915 µM]
CC[C@H](CO)NC(=O)[C@@H]1C=C2c3cccc4[nH]cc(c34)C[C@@H]2N(C)C1	-4%	0	nt	-2%
